IP6K1 inhibitor: IP6K1 kinase inhibition | Q92551 | IP6K1 kinase, ADP-Glo luminescence, 2 h; stronger effect = lower value | activity change, % (series mostly up to about 58 µM) | actives 0.81% (n = 140,000) | AID 1645851; in the data active = activity change below about -25%; note: % is set by controls: 0 for no effect and ±100 for the full control effect
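ADP-Glo luminescence measures ADP made by human IP6K1 during a 2 h RT reaction with ATP/IP6 (mix at 1.3 mM/130 uM); top library doses 57.5 and 19.1 uM final.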
KDM5B inhibitor: KDM5B demethylase inhibition; KDM5B demethylase, FDH-coupled NADH fluorescence (FDH is formaldehyde dehydrogenase); actives 2.6% (n = 220,000); Q9UGL1; Potency, µM (titrated, usually from 57.7 µM), most hits filed as inhibitors; active = well fitted inhibition curve with a large enough effect; inconclusive = small, poorly fitted or top-dose-only effect; inactive = no such curve, though single readings can be large or run the other way; note: potency is the fitted concentration of half-maximal effect; 0% is about no effect; nearly all actives have a fitted effect of over 70% in size
Target sequence (Q9UGL1 whole entry, looked up): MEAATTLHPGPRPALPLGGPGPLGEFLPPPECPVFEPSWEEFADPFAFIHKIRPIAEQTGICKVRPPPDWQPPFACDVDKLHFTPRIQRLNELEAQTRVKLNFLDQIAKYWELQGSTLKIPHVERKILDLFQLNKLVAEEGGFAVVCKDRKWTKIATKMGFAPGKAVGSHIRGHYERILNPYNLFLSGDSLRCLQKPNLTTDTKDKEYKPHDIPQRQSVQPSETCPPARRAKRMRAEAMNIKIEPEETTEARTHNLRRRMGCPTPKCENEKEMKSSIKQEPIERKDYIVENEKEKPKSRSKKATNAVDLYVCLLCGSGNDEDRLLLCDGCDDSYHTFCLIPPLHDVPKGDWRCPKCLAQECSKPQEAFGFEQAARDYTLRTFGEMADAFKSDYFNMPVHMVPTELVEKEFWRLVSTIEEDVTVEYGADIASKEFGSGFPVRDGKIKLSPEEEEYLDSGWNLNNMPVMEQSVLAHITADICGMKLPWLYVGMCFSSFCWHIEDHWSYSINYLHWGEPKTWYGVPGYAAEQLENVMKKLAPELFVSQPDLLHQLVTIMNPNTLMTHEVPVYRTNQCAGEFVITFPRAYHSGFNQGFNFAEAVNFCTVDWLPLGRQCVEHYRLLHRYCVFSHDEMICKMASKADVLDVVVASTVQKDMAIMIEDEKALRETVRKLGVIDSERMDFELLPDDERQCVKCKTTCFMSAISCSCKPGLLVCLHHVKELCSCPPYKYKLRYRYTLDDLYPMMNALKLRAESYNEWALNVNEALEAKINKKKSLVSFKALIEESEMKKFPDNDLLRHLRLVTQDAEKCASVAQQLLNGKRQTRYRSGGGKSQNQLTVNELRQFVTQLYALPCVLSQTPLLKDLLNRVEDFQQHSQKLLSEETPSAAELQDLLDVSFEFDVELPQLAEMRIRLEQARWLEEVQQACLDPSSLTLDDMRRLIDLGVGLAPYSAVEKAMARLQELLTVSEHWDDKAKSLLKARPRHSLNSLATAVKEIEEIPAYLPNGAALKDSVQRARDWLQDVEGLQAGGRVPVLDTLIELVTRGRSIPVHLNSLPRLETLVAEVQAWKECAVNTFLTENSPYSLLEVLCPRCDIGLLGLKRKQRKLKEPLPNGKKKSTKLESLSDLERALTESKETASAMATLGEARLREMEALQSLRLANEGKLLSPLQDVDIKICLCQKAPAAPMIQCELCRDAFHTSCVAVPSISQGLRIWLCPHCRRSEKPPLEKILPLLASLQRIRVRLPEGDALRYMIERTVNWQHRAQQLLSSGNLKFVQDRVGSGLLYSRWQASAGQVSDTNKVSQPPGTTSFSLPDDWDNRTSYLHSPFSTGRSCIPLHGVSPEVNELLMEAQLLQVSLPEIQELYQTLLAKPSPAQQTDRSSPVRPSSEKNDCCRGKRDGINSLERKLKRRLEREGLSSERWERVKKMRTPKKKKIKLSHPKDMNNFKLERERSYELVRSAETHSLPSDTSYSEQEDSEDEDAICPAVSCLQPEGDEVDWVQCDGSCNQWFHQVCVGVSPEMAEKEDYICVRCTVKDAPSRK
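Here, H3K4me3 peptide (12.5 µM in substrate mix) is demethylated by KDM5BΔAP, 200 nM final, after 10 min compound exposure. Formaldehyde product is coupled through FDH (0.25 U/mL in mix) to NADH fluorescence; 30-min ΔRFU feeds dose-response curves.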
* = called active by the depositor; i = inactive; ? = inconclusive; / = not tested or not shown. In the library only some 2.7% were active in any assay of this set; here they are far more common.

SMILES | IP6K1 inhibitor | KDM5B inhibitor
CCN1CCN(CCCNC(=O)c2cn3ccnc(-c4ccc(C)cc4)c3n2)CC1 | 27.5 | ?
CCc1ccc(NS(=O)(=O)c2ccc(NC(C)=O)c(OC)c2)cc1 | / | i
O=C(CCNS(=O)(=O)c1ccccc1)N1CCCCCC1 | / | i
CNC(=O)c1cc(C)nc2onc(C3CCCN(C(=O)c4ccc(C)cc4)C3)c12 (stereo unspecified) | 12.8 | /
CCN1Cc2cc(F)ccc2N(CC(O)COc2ccc(OC)cc2)CCC1=O (stereo unspecified) | 7.5 | /
COCC(C)Nc1nccc(C2(c3ccccc3Cl)CCNCC2)n1 (stereo unspecified) | 4.8 | 22.4µM*
CN(C)c1cc(=O)c2ccnc(-c3ccc(N4CCOCC4)cc3)c2o1 | -20.9 | 31.6µM*
Cc1ccc(N2CC(c3noc(-c4cccc(N(C)C)c4)n3)CC2=O)cc1 (stereo unspecified) | 15.4 | 35.5µM*
Cc1ccc(Nc2ccnc(N3CCCC(C(=O)NCC(F)F)C3)n2)cc1 (stereo unspecified) | -2.4 | /
CC(C)c1ccc(CC(=O)N2CCCc3ncc(C(=O)Nc4ccccc4)cc32)cc1 | 9.4 | ?
COc1ccccc1-c1cnc2n[nH]c(-c3ccccc3)c2n1 | 16.8 | 35.5µM*
O=C(NCC1CC1)C1CCCN1c1nc2ncccc2o1 (stereo unspecified) | 4.3 | ?
CNC(=O)c1cc(C2CC2)nc2onc(C3CCN([S+](=O)([O-])c4ccc(C)cc4)C3)c12 (stereo unspecified) | -2.4 | /
Cn1cccc1C(=O)N1CCC(N2C(=O)C3(CCCC3)C2c2ccccc2)CC1 (stereo unspecified) | -10.5 | i
COCCNc1ncccc1-c1cc(-c2ccccc2)nc2c(C)noc12 | -7.0 | 31.6µM*
COC(=O)CNC(=O)N1CCc2c(nc3cc(-c4ccccc4Cl)[nH]n3c2=O)C1 | 51.1 | 22.4µM*
c1ccc(-c2nnc([C@H]3CCN(C4CCC4)C3)o2)cc1 | 0.2 | ?
CCn1c(CO)nnc1C1CC(NC(=O)c2ccccc2-n2cccn2)C1 (stereo unspecified) | 32.2 | i
CCOC(=O)C1CCN(C(=O)CCC(=O)NCCC2=CCCCC2)CC1 | / | i
COc1cccc(-c2nc(-c3ccc(S(=O)(=O)N4CCCCC4)cc3)cs2)c1OC | / | i
Cc1noc(-c2ccncc2)c1C(=O)NCCCCc1ccccc1 | -1.0 | i
O=C1Nc2ccc(-c3ccc(Cl)cc3)cc2C(=O)N2CCN(C(=O)c3cccnc3)C[C@H]12 | 3.2 | ?
CCc1nc2c(=O)n(CC(=O)NCc3cccnc3)nc(C)c2s1 | -1.0 | i
COc1ccc(-c2noc([C@@H]3CCCN3C(=O)Cc3ccccc3)n2)cc1OC | 1.9 | i
COc1ccc(C(=O)N[C@H](c2cccs2)C2CC(O)C2)c(F)c1F (stereo partly specified) | -7.4 | i
SMILES | IP6K1 inhibitor | KDM5B inhibitor
CCn1nccc1C(=O)N1CCC(Cc2ccc(CCC(=O)NC3CC3)cc2)CC1 | 17.6 | /
COc1ccc(-c2nc(C3CC(=O)N(c4ccc(F)cc4)C3)no2)cc1F (stereo unspecified) | -5.4 | i
O=C(Nc1ccccc1)c1sc(NC2CCCCC2)nc1-c1ccc([N+](=O)[O-])cc1 | / | i
Cc1noc(C)c1-c1cc2c(c(-c3cccc(CO)c3)c1)C(=O)N(C)C2 | 15.5 | i
O=C(CCCOc1ccccc1)OCC(=O)c1ccc2c(c1)OCO2 | / | i
CCN(/C=C1/CCCCC1=O)C1CC2CCC1C2 (stereo unspecified) | / | i
COc1ccc(-c2ccc3nnc(CNC(=O)c4ccccc4Cl)n3n2)cc1 | 3.8 | 28.2µM*
CCn1cnnc1CC1CCN(C(=O)c2cnn3c(C)c(Cc4ccccc4Cl)c(C)nc23)CC1 | 13.2 | 28.2µM*
Cc1noc(C)c1-c1cc2c(cc(C)n2CCN(C)C)c(-c2ccsc2)n1 | -11.9 | 31.6µM*
NS(=O)(=O)c1ccc(NNC(=O)/C=C/c2cccs2)c([N+](=O)[O-])c1 | / | i
O=C(NCC1CCCCC1)c1ccc2oc(-c3ccccn3)nc2c1 | -9.3 | /
COc1ccc2ccc(OC(=O)c3ccc(CNC(C)=O)cc3)cc2c1 | / | i
CN(c1ccccc1)c1ccc2c(n1)CN(CCOc1ccccc1)C(=O)CO2 | -11.8 | 31.6µM*
O=C(Nc1ccc2c(c1)CCC2)c1cc2n(n1)CC(c1ccc(Cl)cc1)OC2 (stereo unspecified) | -5.7 | 31.6µM*
O=C(O)C1CNCCN(C(=O)c2nc3ccc(F)cc3[nH]2)C1 (stereo unspecified) | -1.8 | i
CCN(CC)CCNC(=O)c1ccc2c(c1)N(S(C)(=O)=O)CC2 | 0.3 | 28.2µM*
COc1ccc(CCNc2ncnc3c2CN(c2cccc(C)c2)C(=O)CN3C)cc1 | 29.3 | /

Compound activity as filed in PubChem.
